Assay results published in PubChem BioAssay (NCI).
This is part of a sample that, as a whole, favours compounds with a hit. Of some 83,000 tested, about 20% had one in any assay.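 Values shown are percent growth following 48 h exposure of cells in 96-well plates to a single concentration of compound; below 10 was considered active.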 A number with no mark means an inactive call. Active and inactive are the calls of the source.

Experiments:
Assay in all cases: NCI-60 one-dose screen, 48 h (100 = growth as untreated, 0 = no growth, -100 = all killed)
Details in all cases: 10 µM unless noted
NCI-H23 lung = system: NCI-H23 lung
NCI-H226 lung = system: NCI-H226 lung
NCI-H322M lung = system: NCI-H322M lung
HOP-62 NSCLC = system: HOP-62 NSCLC
NCI-H460 lung = system: NCI-H460 lung
HOP-92 NSCLC = system: HOP-92 NSCLC
NCI-H522 lung = system: NCI-H522 lung
A549/ATCC NSCLC = system: A549/ATCC NSCLC
786-0 renal = system: 786-0 renal
COLO 205 colon = system: COLO 205 colon
DU-145 prostate = system: DU-145 prostate
K-562 leukemia = system: K-562 leukemia
MALME-3M melanoma = system: MALME-3M melanoma
MDA-MB-231 breast = system: MDA-MB-231 breast
SF-268 CNS = system: SF-268 CNS
SF-295 CNS = system: SF-295 CNS
SF-539 CNS = system: SF-539 CNS
UACC-257 melanoma = system: UACC-257 melanoma
M14 melanoma = system: M14 melanoma

Row | SMILES | growth (NCI-H23 lung) | growth (NCI-H226 lung) | growth (NCI-H322M lung) [%] | growth (HOP-62 NSCLC) | growth (NCI-H460 lung) | growth (HOP-92 NSCLC) | growth (NCI-H522 lung) | growth (A549/ATCC NSCLC) | growth (786-0 renal) | growth (COLO 205 colon) | growth (DU-145 prostate) | growth (K-562 leukemia) | growth (MALME-3M melanoma) | growth (MDA-MB-231 breast) | growth (SF-268 CNS) | growth (SF-295 CNS) | growth (SF-539 CNS) | growth (UACC-257 melanoma) | growth (M14 melanoma)
1 | COc1cccc(CCC(=O)c2cc3c(N)c(C(=O)Nc4cccc(Cl)c4C)sc3nc2C)c1 | 37.4% | 45.7% | 43.6 | 36.4% | 7.76% (active) | 48% | 12.1% | 27.3% | 25.9% | 7.16% (active) | 13.8% | 7.49% (active) | 41.3% | 16.9% | 37.3% | 2.95% (active) | -41.6% (active) | 65.1% | 16.4%
2 | O=C(O)CNC(=O)CN1C(=O)c2ccccc2C1=O | 102% | 89.1% | 104 | 88.3% | 103% | 97.4% | 100% | 81.6% | 98.4% | 104% | 120% | 85.8% | 98.6% | 114% | 106% | 103% | 107% | 76.6% | 92.7%
3 | CCN(CC)CCCC(C)Nc1cc(-c2cccc(OC(F)(F)F)c2)nc2ccc(N3CCCC3)cc12 (configuration not stated) | 57.9% | 46.7% | 17.7 | 23.3% | -4.02% (active) | -5.67% (active) | 2.05% (active) | 10.7% | -19.7% (active) | -79% (active) | 37% | -46.5% (active) | -93% (active) | -50.3% (active) | 26% | 28.3% | -91.7% (active) | -81.1% (active) | -81.9% (active)
4 | COc1cnccc1-c1nc2ccc3[nH]ncc3c2c2c1CCCC2 | 67.1% | 67% | 67.1 | 61% | 44.7% | 69.2% | 30.6% | 47.6% | 49% | 55.3% | 62.7% | 42.2% | 73.8% | 68.2% | 61.3% | 60.5% | 35.7% | 87.5% | 46.3%
5 | Cn1c(COC(=O)N2CCCCC2)nc2c(N3CCOCC3)nc(-c3ccccc3)nc21 | -75.9% (active) | -60.8% (active) | 37.4 | -31.3% (active) | -55.9% (active) | -64.7% (active) | -53.2% (active) | -39.7% (active) | -75.1% (active) | -60.2% (active) | -87% (active) | 3.43% (active) | -85.2% (active) | -71.6% (active) | -78.5% (active) | 21.6% | -91.9% (active) | -76.3% (active) | -59.8% (active)
6 | COc1cc(C2CC(c3cccc(Nc4ccncc4)c3)=NN2c2ccccc2)cc(OC)c1OC (configuration not stated) | 90% | 96% | 80.1 | 59.6% | 4.66% (active) | 28.1% | 77.3% | 44.9% | 69.1% | -52.5% (active) | 45.4% | 0.38% (active) | -77.7% (active) | 63.4% | 64.7% | 58.6% | 76.9% | -13.8% (active) | 58.9%
7 | COc1cc(NCCN(CC(C)C)C2CCCC2)c2ncccc2c1 | 81.1% | 92% | 118 | 82.9% | 95.7% | 95.9% | 78.1% | 81.7% | 98.1% | 101% | 104% | 99% | 126% | 79% | 86% | 94.1% | 98.3% | 91.5% | 102%
8 | COc1cc(NCCCN(CC(C)C)CC(C)C)c2ncccc2c1 | 72.9% | 97.8% | 108 | 87.6% | 95.2% | 84.2% | 73.2% | 80.7% | 90.7% | 90.2% | 106% | 110% | 102% | 88.7% | 89.5% | 89.4% | 102% | 90.9% | 91.4%
9 | COc1ccccc1N1CCN(C(=O)c2ccc3nc(NC(=O)c4ccc(NCCc5ccccc5)c([N+](=O)[O-])c4)sc3c2)CC1 | 81.9% | 87.4% | 91.5 | 82.9% | 86.5% | 81.9% | 80.4% | 91.3% | 110% | 100% | 68.7% | 86% | 45.6% | 75.7% | 67.6% | 102% | 99.7% | 72.7% | 64.4%
10 | COc1ccc(Cn2nc(-c3cc(OC)c(OC)c(OC)c3)c3c2CCc2cnoc2-3)cc1OC | 62.4% | 84.5% | 75.9 | 57.2% | 55.1% | 33.3% | 15.2% | 52.2% | 66.5% | 74.4% | 76.1% | 18.9% | 78% | 52.7% | 68% | 47.6% | 37.7% | 75.8% | 61.7%
11 | NC(=O)c1cccc(-c2cc(C(N)=O)ccc2Cl)c1 | 43.3% | 69.1% | 92.3 | 35.9% | 98.2% | 52% | 23.4% | 85% | 48.7% | 33.5% | 27.1% | 8.24% (active) | 46.4% | 47.4% | 45.3% | 25% | -21% (active) | 47.8% | 16.1%
12 | CC1CCN(C(=O)OCc2nc3nc(Cl)nc(N4CCOCC4)c3[nH]2)CC1 | 8.48% (active) | -73.7% (active) | 68 | 46.4% | 10.5% | -48.8% (active) | -67.8% (active) | 6.08% (active) | -79.8% (active) | -86.6% (active) | -76.7% (active) | -16.7% (active) | -78.9% (active) | -60.1% (active) | -81.6% (active) | 88.3% | -47.1% (active) | -89.7% (active) | -50.9% (active)
13 | COc1cc(COC(=O)CCCCC[P+](c2ccccc2)(c2ccccc2)c2ccccc2)c(OC)c2c1OCO2 | 51.9% | 67.6% | 84.1 | 79.2% | 64.5% | 20.1% | 50.2% | 81.2% | 91.9% | 71.4% | 83.5% | 19.4% | 5.27% (active) | 70.2% | 75.1% | 76.9% | 78.2% | 15.6% | 43.3%
